Results: PubChem BioAssay
Activity calls are given as the source filed them. Cut-off read from the data, not from the text of the source, unless noted: active = inhibition above about 28%; inactive = the rest.

Key:
[1] = StAR promoter reporter inhibitors, counter-screen for LRH-1 inverse agonist project, cell-based, luminescence, high throughput (AID 651611); details: StAR promoter luciferase reporter counterscreen, at 3.6 µM, hits give high values
[2] = target: Nuclear receptor subfamily 5 group A member 2 (Homo sapiens) (UniProt O00482); assay: NR5A2 activity suppression in reporter cells – cell-based, luminescence, confirmation (AID 651613; in the data active = inhibition above about 42%;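 note: HEK293T cells co-transfected with LRH-1 and StAR promoter luciferase reporter; 0% = vehicle wells and 100% = parental cells lacking receptor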); details: cell-based LRH-1 luciferase reporter, inverse agonism; at 3.6 µM; hits give high values
[3] = target: Steroidogenic factor 1 (Homo sapiens) (UniProt Q13285); assay: inverse agonism at SF1 nuclear receptor – cell-based, luminescence, high throughput, counter-screen for LRH-1 inverse agonist project (AID 651614; in the data active = inhibition above about 44%;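 note: cells cotransfected with StAR promoter reporter and SF1 expression vector; 0% = vehicle on cells with receptor and 100% = vehicle on cells lacking receptor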); details: cell-based SF1 luciferase reporter, at 3.6 µM, hits give high values
[4] = compounds suppressing VP16-driven luciferase signal – cell-based, luminescence, high throughput, counter-screen for LRH-1 inverse agonist project (AID 651615; in the data active = inhibition above about 33%); details: Gal4-VP16 luciferase reporter cells, at 3.6 µM, hits give high values

Chain of Nuclear receptor subfamily 5 group A member 2 (Homo sapiens) (O00482 whole entry, looked up): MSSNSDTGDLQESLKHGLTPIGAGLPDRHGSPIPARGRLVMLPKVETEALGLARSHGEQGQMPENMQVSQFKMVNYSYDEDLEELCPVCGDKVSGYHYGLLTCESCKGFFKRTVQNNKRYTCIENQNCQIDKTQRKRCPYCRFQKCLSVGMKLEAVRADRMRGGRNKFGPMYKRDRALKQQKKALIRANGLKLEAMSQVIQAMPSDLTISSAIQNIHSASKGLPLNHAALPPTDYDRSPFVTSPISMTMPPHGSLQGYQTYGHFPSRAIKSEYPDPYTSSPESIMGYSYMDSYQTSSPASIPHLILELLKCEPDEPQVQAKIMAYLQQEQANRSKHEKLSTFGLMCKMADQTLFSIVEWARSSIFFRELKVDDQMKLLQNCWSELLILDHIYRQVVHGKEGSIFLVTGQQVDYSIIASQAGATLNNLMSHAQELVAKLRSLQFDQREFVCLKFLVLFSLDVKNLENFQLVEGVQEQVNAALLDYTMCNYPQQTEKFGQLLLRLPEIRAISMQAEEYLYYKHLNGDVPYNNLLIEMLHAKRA
Chain of Steroidogenic factor 1 (Homo sapiens) (Q13285 whole entry, looked up, the tested form may be a part): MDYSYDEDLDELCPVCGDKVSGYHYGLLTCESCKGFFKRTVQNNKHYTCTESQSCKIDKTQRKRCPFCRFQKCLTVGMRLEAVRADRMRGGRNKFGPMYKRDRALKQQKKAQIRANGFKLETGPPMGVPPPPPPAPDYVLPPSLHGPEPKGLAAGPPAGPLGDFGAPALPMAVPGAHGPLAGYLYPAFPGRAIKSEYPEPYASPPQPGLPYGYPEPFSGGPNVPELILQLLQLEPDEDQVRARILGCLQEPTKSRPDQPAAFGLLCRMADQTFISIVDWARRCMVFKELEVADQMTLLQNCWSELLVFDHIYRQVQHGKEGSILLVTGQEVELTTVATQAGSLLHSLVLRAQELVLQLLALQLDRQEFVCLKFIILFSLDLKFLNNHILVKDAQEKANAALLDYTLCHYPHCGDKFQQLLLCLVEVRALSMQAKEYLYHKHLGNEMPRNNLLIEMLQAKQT

Structure (SMILES) | inhibition [1] | inhibition [2] | inhibition [3] | inhibition [4]
NC(=O)c1ccc(NC(=O)COC(=O)C2COc3ccccc3O2)cc1 (stereo unspecified) | 21.9% (inactive) | 52.4% (active) | 56.7% (active) | -20.5% (inactive)
CN(C)c1nnnn1-c1cccc(Oc2ncc(C(F)(F)F)cc2Cl)c1 | 8.18% (inactive) | 38.6% (inactive) | 38.3% (inactive) | -5.85% (inactive)
O=C(Nc1cccc2ncccc12)c1ccc([N+](=O)[O-])o1 | 16.2% (inactive) | 69.9% (active) | 64.4% (active) | -17.5% (inactive)
CCOc1ccc(CCNC(=O)COC(=O)c2ccc(F)c(S(=O)(=O)N3CCOCC3)c2)cc1OCC | 10.3% (inactive) | 61.8% (active) | 61.6% (active) | -3.82% (inactive)
COCC1CCCN(C(=O)c2cc(COc3ccc4ncccc4c3)on2)C1 (stereo unspecified) | 30.9% (active) | 58.5% (active) | 64.1% (active) | 47.7% (active)
CCNC(=S)N1CCN(c2nc(CC)nc3sc4c(c23)CCCC4)CC1 | 1.42% (inactive) | 48.3% (active) | 37.6% (inactive) | 5.39% (inactive)
COc1cc(NC(=O)c2ccc([N+](=O)[O-])o2)ccc1NC(=O)c1cccs1 | 30.9% (active) | 61.1% (active) | 61.9% (active) | -9.17% (inactive)
COCc1cc(C)nc(SCC(=O)Nc2cc3c(cc2C#N)OCO3)c1C#N | -4.84% (inactive) | 45.3% (active) | 47.2% (active) | -12.4% (inactive)
COc1ccc(-c2nnc(NC(=O)c3ccc([N+](=O)[O-])o3)o2)c(OC)c1 | 15.5% (inactive) | 63.4% (active) | 57% (active) | 10.2% (inactive)
COc1cc2c(cc1OC)C(c1ccc(-c3ccc(Cl)cc3Cl)o1)=NCC2 | 36.4% (active) | 58.4% (active) | 61% (active) | 62.5% (active)
CCc1cc(=O)oc2c(C)c(OCC(=O)NCCCN3CCCC3=O)ccc12 | 8.43% (inactive) | 52.1% (active) | 48.4% (active) | -11.3% (inactive)
Cn1c(CN2CCN(c3ccc(Cl)cc3)CC2)nc2ccccc21 | 5.45% (inactive) | 32.9% (inactive) | 52.9% (active) | -6.14% (inactive)
C=CCNc1nc2c(c(=O)n(C)c(=O)n2C)n1CCCCCC | 28.9% (active) | 73% (active) | 54.9% (active) | 47.2% (active)
O=C(Nc1ccc(N2CCN(C(=O)c3ccccc3)CC2)cc1)c1ccc([N+](=O)[O-])o1 | 22.4% (inactive) | 64.8% (active) | 66.6% (active) | -9.49% (inactive)
COC(=O)c1ccc(NC(=O)CSC2=NCCN2)cc1 | -0.27% (inactive) | 54.5% (active) | 43.8% (active) | 4.09% (inactive)
O=C(N/N=C/c1ccc([N+](=O)[O-])s1)C(O)c1ccccc1 (stereo unspecified) | 25.9% (inactive) | 46.7% (active) | 62.2% (active) | -11.9% (inactive)
ClCc1ncc(-c2ccc(Cl)cc2)o1 | 15.7% (inactive) | 70% (active) | 62.7% (active) | -28.8% (inactive)
CCCc1nnc(SCC(=O)Nc2ccc(C(=O)OCC)cc2)o1 | 5.44% (inactive) | 56.6% (active) | 60.7% (active) | -15.5% (inactive)
CCN1C(=O)c2cccc3c(N)ccc1c23 | 33.4% (active) | 58.6% (active) | 46% (active) | -37.8% (inactive)
O=C(COC(=O)c1ccc(Br)cc1)Nc1ccccc1Br | 9% (inactive) | 50.5% (active) | 50.1% (active) | 1.81% (inactive)
Cn1cccc1C(=O)OCC(=O)N1CCN(c2ccccc2)CC1 | 2.85% (inactive) | 32.7% (inactive) | 35% (inactive) | -18.1% (inactive)
COc1ccc(C2=Nn3c(nnc3-c3ccccc3OC)SC2)cc1OC1CCOC1 (stereo unspecified) | 54.4% (active) | 69.1% (active) | 71.1% (active) | 19.3% (inactive)
COCC(=O)NC1CCN(CC(=O)Nc2ccc(OC)cc2[N+](=O)[O-])CC1 | 14.2% (inactive) | 60.2% (active) | 60.8% (active) | -2.25% (inactive)
COc1cccc(NC(=O)N(C)C[C@H]2Oc3cc(C#Cc4ccncc4)ccc3S(=O)(=O)N([C@H](C)CO)C[C@H]2C)c1 | 28% (active) | 50.6% (active) | 44.8% (active) | -37% (inactive)
COc1ccc(C(=O)N/N=C(\c2ccccc2)c2ccccn2)cc1 | 76.4% (active) | 80.3% (active) | 84.9% (active) | 60.4% (active)

Structure (SMILES) | inhibition [1] | inhibition [2] | inhibition [3] | inhibition [4]
CNC(=O)c1cccc(NC(=O)c2cc(-c3ccccc3)nc3c2cnn3C(C)C)c1 | 29.4% (active) | 51.7% (active) | 49.4% (active) | -19.8% (inactive)
O=C(Nc1ccc(N2CCN(C(=O)c3ccco3)CC2)cc1)c1ccc2c(c1)OCO2 | 23.4% (inactive) | 48.3% (active) | 50.7% (active) | 60.5% (active)
COc1ccc(OCCNC(=O)c2ccccc2OCC(=O)Nc2ccc(NC(C)=O)cc2)cc1 | 16% (inactive) | 49.8% (active) | 52.4% (active) | 0% (inactive)
COc1cc(C(=O)Nc2ccccc2C(=O)Nc2ccccn2)cc(OC)c1OC | 61.2% (active) | 45.9% (active) | 62.1% (active) | -2.31% (inactive)
Cc1cc2oc(=O)cc(-c3ccccc3)c2c(C)c1-c1ccc(N(C)C)cc1 | 0.45% (inactive) | 52% (active) | 51.3% (active) | 12.6% (inactive)
CC(=O)Nc1cc(-c2cccc(N)c2)cn2c(-c3ccc(C(C)=O)cc3)cnc12 | 19.6% (inactive) | 33.4% (inactive) | 36.5% (inactive) | -13.4% (inactive)
CC(=O)Nc1ncc(Cc2cc(Cl)ccc2Cl)s1 | 11.1% (inactive) | 50.2% (active) | 46.7% (active) | 2.54% (inactive)
COc1cccc(C2c3cc4c(cc3OC(NNC(N)=O)C2C)OCO4)c1O (stereo unspecified) | 24.7% (inactive) | 59% (active) | 60.1% (active) | 26.5% (inactive)
CC1OC(CC(=O)O)CC2=C1C(=O)c1c(O)cccc1C2=O (stereo unspecified) | 95.4% (active) | 111% (active) | 98.2% (active) | 95.8% (active)
Cc1cc(C)c2nc(NC(=O)c3ccc([N+](=O)[O-])o3)sc2c1 | -2.6% (inactive) | 50.8% (active) | 53.7% (active) | -14.5% (inactive)
COc1ccc(CCNC(=O)c2cc(-c3ccco3)on2)cc1OC | -181% (inactive) | 43.8% (active) | 50.5% (active) | -5.34% (inactive)
COc1ccc(NC(=O)CN2C(=O)NC(C)(c3ccc(C)cc3)C2=O)c([N+](=O)[O-])c1 (stereo unspecified) | 9.06% (inactive) | 56.2% (active) | 55.1% (active) | -9.49% (inactive)
Cc1cc(=O)oc2cc(O)cc(OCc3ccccc3)c12 | 26% (inactive) | 51.7% (active) | 45.2% (active) | -8.41% (inactive)
CCC(C)n1c(SCC(=O)NCCc2ccc(S(N)(=O)=O)cc2)nc2ccsc2c1=O (stereo unspecified) | 10.6% (inactive) | 48.7% (active) | 52.6% (active) | -3.41% (inactive)
O=C(COC(=O)c1ccccc1O)Nc1ccc(N2CCOCC2)cc1 | 0.71% (inactive) | 59.3% (active) | 60.4% (active) | -1.07% (inactive)
CCn1c(SCC(=O)Nc2ccc(N3CCOCC3)cc2)nnc1-c1ccco1 | 3.02% (inactive) | 58% (active) | 47.3% (active) | 10.2% (inactive)
CCn1c(=O)oc2cc(NC(=O)CCl)ccc21 | 44.4% (active) | 64.4% (active) | 65.9% (active) | -54.9% (inactive)
Cc1ccc(-n2c(SCC(=O)NCc3ccco3)nc3sc4c(c3c2=O)CC(C)(C)SC4)cc1 | 17.6% (inactive) | 56.1% (active) | 44.8% (active) | 6.61% (inactive)
O=C(CN1CCN(S(=O)(=O)c2cc(Cl)ccc2Cl)CC1)Nc1ccc2c(c1)OCCO2 | 19% (inactive) | 59.6% (active) | 59.1% (active) | -3.13% (inactive)
CCC(C)Nc1nc(-c2cccc(OC)c2O)nc2ccccc12 (stereo unspecified) | 30.8% (active) | 52.4% (active) | 46.3% (active) | -7% (inactive)
CS(=O)(=O)N1CCN(c2ccccc2NC(=O)c2cc3ccccc3o2)CC1 | 26.4% (inactive) | 47.5% (active) | 33.7% (inactive) | -6.66% (inactive)
CC1(C)CC(=O)C=C(c2ccc3c(c2)OCO3)C1 | -7.31% (inactive) | 40.6% (inactive) | 42.1% (inactive) | 2.47% (inactive)
N#CC1=C(N)C(C#N)(C#N)[C@H](c2c(F)cccc2F)[C@H]2CC3(CC=C12)OCCO3 | 16.1% (inactive) | 60.9% (active) | 54% (active) | 17.2% (inactive)
O=C(CSc1ncnc2c1cnn2Cc1ccccc1)Nc1ccc2c(c1)OCCO2 | 2.88% (inactive) | 61.3% (active) | 54% (active) | 2.68% (inactive)
